Measured values as given in PubChem BioAssay AID571 (The Scripps Research Institute Molecular Screening Center, 2007).
The whole screen tested about 65,000 compounds, of which about 640 (0.98%) were called active. For the sample, actives were picked, then their nearest neighbours and some compounds at random. Unmarked numbers belong to inactive results.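 The calls were made as follows: active = inhibition above a set limit, the mean inhibition across every tested compound plus 3 SD (cut at about 29% in these data); inactive = the rest.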

biological target: 5-hydroxytryptamine receptor 1E (Homo sapiens) (UniProt P28566); assay: blockade of human serotonin 5HT1E receptor – cell-based, HTS, primary screen (AID 571); details: CHO 5-HT1E Ga15 NFAT-bla reporter, FRET, antagonist; at 6 µM; hits give high values;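 also: signal is the 460 over 535 nm emission ratio of beta-lactamase substrate; 0% = agonist plus DMSO wells and 100% = wells without agonist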
Sequence (P28566 whole entry, looked up): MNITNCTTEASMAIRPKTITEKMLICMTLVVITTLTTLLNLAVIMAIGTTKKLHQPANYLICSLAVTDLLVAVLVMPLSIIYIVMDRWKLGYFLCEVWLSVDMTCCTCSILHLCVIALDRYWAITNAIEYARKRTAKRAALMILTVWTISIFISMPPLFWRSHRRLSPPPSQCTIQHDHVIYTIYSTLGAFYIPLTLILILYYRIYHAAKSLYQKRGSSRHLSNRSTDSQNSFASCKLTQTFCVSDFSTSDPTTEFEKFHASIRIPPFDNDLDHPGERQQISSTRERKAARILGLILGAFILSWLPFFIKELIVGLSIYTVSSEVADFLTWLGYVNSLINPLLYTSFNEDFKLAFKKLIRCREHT

| Structure (SMILES) | inhibition |
| --- | --- |
| O=C(CNC(=O)c1ccc(Cl)cc1Cl)NCC(=O)Nc1ccccc1N1CCOCC1 | 5.85% |
| O=C1c2ccccc2-c2ncnc3c(N4CCOCC4)cc(N4CCOCC4)c1c23 | 38.7% (active) |
| CCc1nc(N2CCN(c3nc(C)cc(C)n3)CC2)c2oc3ccccc3c2n1 | 4.92% |
| Cc1ccc(S(=O)(=O)n2nc(OC(=O)C(C)(C)C)cc2N)cc1 | -1.76% |
| COCC(C)n1c(SCc2ccc(C(=O)OC)o2)nc2ccccc2c1=O (centres undefined) | 24.9% |
| Cc1ccc(-c2c3c(=O)n(C)c(=O)n(C)c3cn2-n2cnnc2)cc1 | 30.5% (active) |
| COCCNC(=O)C(c1ccc(C)o1)N(Cc1cccs1)C(=O)c1snc(C(N)=O)c1N (centres undefined) | -3.57% |
| COc1ccc(-c2c3c(=O)n(C)c(=O)n(C)c3cn2-c2cccc(OC)c2)cc1 | 6.73% |
| COc1cccc(-c2cc3nc4c(c(N5CCC6(CC5)OCCO6)n3n2)CCCC4)c1 | 28.7% (active) |
| CCOCCN(C=O)c1cccc(OC)c1 | -9.77% |
| CC1CC(C)CN(CC(=O)Nc2ccc(S(N)(=O)=O)cc2)C1 (centres undefined) | -5.33% |
| COC(=O)c1ccc(CSc2ccccc2C)o1 | 1.46% |
| CCOc1ccccc1C1CC(c2ccc(Cl)cc2)Nc2nc(N)nn21 (centres undefined) | 4.62% |
| CC1(C)CC(=O)C=C(NCCCNC2CCCCC2)C1 | 7.98% |
| Cc1cccc(NC(=O)CSc2nnc(NC(=O)CN3CCOCC3)s2)c1 | -3.22% |
| Cc1cccc(-n2nc3c(c2NC(=O)c2ccc(Br)o2)CSC3)c1C | -0.62% |
| Cc1ccc(N(CC(O)CN2CCCC2)S(=O)(=O)c2ccccc2)cc1 (centres undefined) | -0.23% |
| NC(=O)CSc1oc(-c2cccs2)nc1S(=O)(=O)c1ccccc1 | 1.39% |
| CCC(=O)Nc1ccc(C(=O)CSc2nnc(CNc3ccc(Cl)cc3)o2)cc1OC | 1.52% |
| Cc1nnc2sc(-c3ccco3)nn12 | -3.05% |

| Structure (SMILES) | inhibition |
| --- | --- |
| CCOC(=O)N1CCN(S(=O)(=O)c2ccc(C(=O)Nc3ccc(F)cc3F)cc2)CC1 | 38.3% (active) |
| CCN1CCN(C(=O)c2ccccc2N(C)S(=O)(=O)c2ccc(C)cc2)CC1 | -11.1% |
| C/C(=C\C(=O)c1cccnc1)Nc1ccc(C)c(C)c1 | -0.61% |
| Nc1nonc1-c1nc2ccccc2n1Cc1ccc(F)cc1 | 8.52% |
| Cc1ccc2c(c1)N(CCCC(=O)NCc1cccnc1)C(=O)CO2 | 10.1% |
| COc1cc(-c2nnc(Cn3cc(C(F)(F)F)ccc3=O)o2)cc(OC)c1OC | 29% (active) |
| COC(=O)c1ccc(CSc2nc3ccccc3c(=O)n2-c2cccc(OC)c2)o1 | 39.7% (active) |
| CC1CCCC(NC(=O)CSc2nccn2C)C1C (centres undefined) | 2.04% |
| CCOC(=O)c1cnc(-n2nc(C)cc2C)nc1Nc1cccc(C(C)=O)c1 | -0.9% |
| CC(C)C[C@H](NC(=O)NCCc1ccc(Cl)cc1)C(=O)O | 0.25% |
| COc1ccc(-c2nnco2)cc1OC | 3.01% |
| O=C(CN1CCN(S(=O)(=O)c2ccc(F)cc2)CC1)Nc1ccccc1F | 2.85% |
| NC(=O)C1(N2CCCCC2)CCN(C(=O)c2ccc(C#Cc3ccccc3)o2)CC1 | 2.52% |
| COc1ccc(C(=O)NCCc2ccc(S(N)(=O)=O)cc2)cc1OC | 12.5% |
| O=C(CN1CCN(S(=O)(=O)/C=C/c2ccccc2)CC1)NC(=O)NCc1ccco1 | 4.51% |
| COc1cc(C(=O)N(Cc2ccc(N(C)C)cc2)C2CCS(=O)(=O)C2)cc(OC)c1OC (centres undefined) | -0.54% |
| Cn1cccc1Cc1nnc(SCC(=O)NCc2ccc3c(c2)OCO3)n1CCc1ccccc1 | -2.19% |
| CCOC(=O)N1CCC(NC(=O)CN2C(=O)COc3ccc(C(C)(C)C)cc32)CC1 | -7.21% |
| Fc1ccc2nc(N3CCCCC3)sc2c1 | 1.55% |
